This is part of a sample that, as a whole, favours compounds with a hit. Of some 79,000 tested, about 15% had one in any assay. Values without a mark were called inactive. Active and inactive are the calls of the source. Cut-off read from the data, not from the text of the source: active = growth inhibition above about 70%; inactive = the rest.

Experiment [1] can be described thus: NCI Yeast Anticancer Drug Screen. Data for the rad50 strain (AID 155).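 Note: 0% = growth of vehicle-only cultures of the same strain.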 As to conditions: S. cerevisiae rad50 strain growth inhibition; at 50.0 µM; stronger effect = higher value. A digest of the protocol:
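Vehicle-treated cultures provide the reference for the growth inhibition reported for compound-exposed, repair-deficient yeast.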

The nature of experiment [2]: NCI Yeast Anticancer Drug Screen. Data for the mec2-1 strain (AID 157). As to conditions: S. cerevisiae mec2-1 strain, at 50.0 µM, stronger effect = higher value. A digest of the protocol: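 mec2-1 yeast strain, carrying an alteration in DNA damage repair or cell cycle control, was exposed to compounds; growth inhibition was measured relative to vehicle-treated controls.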
A short description of experiment [3]: NCI Yeast Anticancer Drug Screen. Data for the sgs1 mgt1 strain (AID 161).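 Note: 0% = growth of cultures given vehicle only.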 As to conditions: S. cerevisiae sgs1 mgt1 strain, at 50.0 µM, stronger effect = higher value. A digest of the protocol:
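Yeast cells carrying a defined DNA-repair defect were exposed to test compounds. Growth inhibition was measured relative to vehicle-treated controls.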

The nature of experiment [4]: NCI Yeast Anticancer Drug Screen. Data for the cln2 rad14 strain (AID 165).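 Note: 0% = growth equal to vehicle treated cultures.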 As to conditions: S. cerevisiae cln2 rad14 strain, at 50.0 µM, stronger effect = higher value. A digest of the protocol:
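Yeast carrying cln2 and rad14 alterations (cell cycle control and DNA damage repair) were exposed to compounds. Growth inhibition was measured against vehicle-treated controls.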

Experiment [5] is described as follows: NCI Yeast Anticancer Drug Screen. Data for the bub3 strain (AID 167). The following applies: S. cerevisiae bub3 mutant strain, at 50.0 µM, stronger effect = higher value. Summed up: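 Mutant yeast screening strain plus compound; vehicle-treated cultures serve as the 0% inhibition reference.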
The nature of experiment [6]: NCI Yeast Anticancer Drug Screen. Data for the mlh1 rad18 strain (AID 175). The following applies: S. cerevisiae mlh1 rad18 strain growth inhibition; at 50.0 µM; stronger effect = higher value. A digest of the protocol:
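Growth inhibition of the yeast strain was measured after compound exposure and expressed relative to vehicle-treated controls. The strain carries defined defects in DNA damage repair.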

For the compound `CC(=O)N[N+](C)(C)C`, the growth inhibition in experiment [1] is -20%; in experiment [2], -39.2%; in experiment [3], 11.5%; in experiment [4], 4.05%; in experiment [5], 1.2%; in experiment [6] it was 7.9%.
For the compound `O=CC(O)C(O)C(O)C(O)COC(=S)OCC(O)C(O)C(O)C(O)C=O` (stereo unspecified) (tested in a mixture with another compound), the growth inhibition is -4.35% in experiment [1]; -10.1% in experiment [2]; -2.85% in experiment [3]; -3.1% in experiment [4]; 6.05% in experiment [5]; -4.25% in experiment [6].
As for `C=C1C(=O)O[C@@H]2[C@H]1CC[C@H](C)[C@]1(O)CCC(=O)[C@@]21C`, the growth inhibition in experiment [1] was -5.3%; in experiment [2] it was -13.6%; in experiment [3] it was 14.2%; in experiment [4], 7.85%; in experiment [5], -4.75%; in experiment [6] it was 3%.
In the case of `COC(=O)c1nc(N)nc(C(=O)OC)c1C(=O)c1ccc(F)cc1`, the growth inhibition in experiment [1] is 8.55%; in experiment [2], -1%; in experiment [3] it was -12.3%; in experiment [4] it was 5.35%; in experiment [5] it was 9.4%; in experiment [6] it was 20.6%.
Take `O=C(CN1C(=O)c2ccccc2C1=O)OC1C=CCCC1` (stereo unspecified): the growth inhibition in experiment [1] was 12.2%; in experiment [2], 0.65%; in experiment [3], 1.5%; in experiment [4], 18.7%; in experiment [5] it was 9.6%; in experiment [6], 10.3%.
As to `C/C(=C\c1ccccc1)C(O)C(=O)c1nc2ccc([N+](=O)[O-])cc2[nH]c1=O` (stereo unspecified), the growth inhibition was -5.55% in experiment [1]; -33.1% in experiment [2]; -11.4% in experiment [3]; 21.4% in experiment [4]; -26.4% in experiment [5]; 14.5% in experiment [6].
As for `O=NN1C2CCCCC2C2CCCCC21` (stereo unspecified), the growth inhibition was -9% in experiment [1]; 20.5% in experiment [2]; -14.7% in experiment [3]; -5.25% in experiment [4]; 26.2% in experiment [5]; 3.8% in experiment [6].
Consider `COc1ccc2c(c1)CCc1c(C(C)=O)c3ccccc3n1C2`, for which the growth inhibition in experiment [1] was 19.8%; in experiment [2], -13.3%; in experiment [3], 46.4%; in experiment [4], 15.2%; in experiment [5] it was 47.1%; in experiment [6], 2.15%.
Regarding `NC(=O)N/N=C/c1ccccc1O`, the growth inhibition in experiment [1] is 28.8%; in experiment [2] it was 11.2%; in experiment [3], 15%; in experiment [4] it was 5.95%; in experiment [5], -1.2%; in experiment [6] it was 6.75%.
Regarding `C/C(=N\Sc1cccc([N+](=O)[O-])c1)c1ccccc1O`, the growth inhibition in experiment [1] was 91.2% (active); in experiment [2] it was 96.5% (active); in experiment [3], 96.2% (active); in experiment [4], 90.8% (active); in experiment [5], 94% (active); in experiment [6], 96% (active).
For the compound `CN(C(=O)/C=C/c1ccccc1)c1ccccc1`, the growth inhibition in experiment [1] is 45.6%; in experiment [2], 13.4%; in experiment [3], 49.5%; in experiment [4] it was 27.1%; in experiment [5], 43.3%; in experiment [6], 32.4%.
On to `O=C(O)Cn1ccc(=O)c2ccc([N+](=O)[O-])cc21`, for which the growth inhibition is 35.7% in experiment [1]; 15.2% in experiment [2]; 13.7% in experiment [3]; 26.9% in experiment [4]; 23.8% in experiment [5]; -47.5% in experiment [6].
Regarding `C(=N\NC1=NCCN1)/c1ccccc1`, the growth inhibition was -1.35% in experiment [1]; -9.05% in experiment [2]; 5.6% in experiment [3]; -36.8% in experiment [4]; -7.4% in experiment [5]; 13.3% in experiment [6].
With `CN(C)C(=N)N=C(N)N`, the growth inhibition is -23.2% in experiment [1]; -30.1% in experiment [2]; -27.6% in experiment [3]; -1.8% in experiment [4]; -42.9% in experiment [5]; -21.1% in experiment [6].
As to `CC(=O)/C(N=Nc1ccc(S(=O)(=O)c2ccc(N=N/C(C(C)=O)=C(/C)O)cc2)cc1)=C(\C)O`, the growth inhibition in experiment [1] was -27.2%; in experiment [2] it was -20.4%; in experiment [3] it was -9.8%; in experiment [4], 0.15%; in experiment [5], -20.6%; in experiment [6] it was -14.9%.
As for `COc1ccc(C(=O)C(O)c2ccc(OC)cc2)cc1` (stereo unspecified), the growth inhibition was 8.15% in experiment [1]; -8.65% in experiment [2]; -1.55% in experiment [3]; -16.4% in experiment [4]; -4.35% in experiment [5]; 26.1% in experiment [6].
Turning to `CC1=CC(=O)c2ccc3c4ccccc4n(C)c3c2C1=O`, the growth inhibition was -16.7% in experiment [1]; -35.1% in experiment [2]; -13.9% in experiment [3]; 0.2% in experiment [4]; -2.9% in experiment [5]; -19.9% in experiment [6].
Take `Cc1c(C2CCC(=O)C2)c2ccccc2n1C` (stereo unspecified): the growth inhibition in experiment [1] is -3.05%; in experiment [2] it was -23.3%; in experiment [3], -4.6%; in experiment [4], 15.4%; in experiment [5], 2.1%; in experiment [6] it was 3.5%.
For `CCOc1c2c(nn(C)c1=O)Oc1ccccc1N2CCCN1CCOCC1`, the growth inhibition in experiment [1] is -27.6%; in experiment [2], -0.25%; in experiment [3], -18.1%; in experiment [4] it was 2.3%; in experiment [5] it was 3.95%; in experiment [6] it was -4.6%.
For the compound `CCC(CC)(C(=O)O)C(=O)O`, the growth inhibition in experiment [1] was 34.1%; in experiment [2], 9.3%; in experiment [3], -3.35%; in experiment [4], -33.2%; in experiment [5] it was 12.7%; in experiment [6], 5.8%.
Consider `COCC(=O)c1ccccc1-c1ccccc1`, for which the growth inhibition is 13.6% in experiment [1]; -2.65% in experiment [2]; 3.15% in experiment [3]; -4.1% in experiment [4]; -11.2% in experiment [5]; 0.85% in experiment [6].

For the origin of these results see PubChem BioAssay (NCI).
